Rows were chosen to be rich in hits. Some 2.1% of all compounds tested hit in one or more screens of this group.
Ecoli rRNA inh: selective bacterial rRNA inhibition in E. coli. AID 720706. E. coli WT GFP vs humanized-ribosome RFP mutants, fluorescence, 24 h; hits give low values; DMSO median 0, no signal -100. GFP signal change (wild-type ribosome), % (concentration not given with the values). actives 1.6% (n = 350,000);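 active = significant combined selectivity score with lowered wild-type GFP, culture density cut under 30%, mutant RFP and density less affected; inactive = any of these conditions unmet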
PvdQ inh: blocks Pseudomonas aeruginosa PvdQ acylase activity; actives 0.063% (n = 340,000); purified PvdQ acylase, fluorescence plate reader; inhibition, % at 10 µM; in the data active = inhibition above about 30%, passing the limit was not always enough
F508del corr: correctors of CFTR F508del function in bronchial epithelial cells | CFBE cells, YFP halide quenching; stimulated with forskolin plus potentiator P3; % fluorescence drop versus neutral controls | activity (quench increase), % at 7.58 µM | actives 0.36% (n = 350,000) | AID 720511;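 active = mean added fluorescence quench of at least 8% versus neutral control, with both replicates also reaching 8%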;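 also: cells transiently co-express mutant CFTR-F508del with the halide-sensitive YFP; corrector assay measuring rescue of mutant channel to the surface after 24 h compound exposure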
ARNT-TACC3 inh: disrupts binding between human ARNT and TACC3. Q9Y6A5. AlphaScreen His-ARNT PAS-B/GST-TACC3 binding, luminescence; TACC3 fragment carries E629A point mutation. inhibition, % at 9.99 µM. actives 0.66% (n = 390,000);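 active = mean inhibition of replicates at least 50% and at least half of replicates each reaching 50%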
ERAP1 inh: blocks human ERAP1 aminopeptidase activity; inhibition, % at 10.7 µM; recombinant ERAP1, Leu-AMC fluorescence, 60 min; actives 0.15% (n = 340,000); Q9NZ08;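 active = mean replicate inhibition of at least 30%, or all replicates individually reaching that 30% level; inactive = mean below 30% and not every replicate reaching it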
Target sequence (Q9NZ08 whole entry, looked up): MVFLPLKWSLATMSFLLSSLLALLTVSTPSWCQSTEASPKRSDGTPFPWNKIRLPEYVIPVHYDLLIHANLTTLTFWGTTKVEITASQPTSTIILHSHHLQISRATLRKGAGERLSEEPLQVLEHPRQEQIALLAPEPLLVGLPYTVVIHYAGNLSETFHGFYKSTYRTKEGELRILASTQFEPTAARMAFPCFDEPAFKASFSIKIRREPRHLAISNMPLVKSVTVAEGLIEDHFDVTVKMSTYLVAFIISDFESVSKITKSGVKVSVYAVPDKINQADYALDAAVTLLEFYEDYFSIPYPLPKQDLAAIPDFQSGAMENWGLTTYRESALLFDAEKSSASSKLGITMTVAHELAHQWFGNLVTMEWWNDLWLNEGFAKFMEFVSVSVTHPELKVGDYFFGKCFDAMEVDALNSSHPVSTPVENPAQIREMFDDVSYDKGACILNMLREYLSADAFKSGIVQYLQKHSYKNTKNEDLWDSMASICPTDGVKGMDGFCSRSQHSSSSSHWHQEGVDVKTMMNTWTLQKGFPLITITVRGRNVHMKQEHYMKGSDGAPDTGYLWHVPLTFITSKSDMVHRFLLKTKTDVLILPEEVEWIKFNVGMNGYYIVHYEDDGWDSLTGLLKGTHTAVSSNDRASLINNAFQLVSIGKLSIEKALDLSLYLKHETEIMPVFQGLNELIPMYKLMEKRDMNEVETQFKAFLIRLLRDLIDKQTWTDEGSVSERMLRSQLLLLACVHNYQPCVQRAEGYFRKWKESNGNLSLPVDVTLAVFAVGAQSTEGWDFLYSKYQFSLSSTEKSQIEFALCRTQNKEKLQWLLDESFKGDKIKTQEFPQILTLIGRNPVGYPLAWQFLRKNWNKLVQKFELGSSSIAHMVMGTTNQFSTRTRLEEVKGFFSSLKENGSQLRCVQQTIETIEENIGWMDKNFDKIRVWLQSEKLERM
Numbers stand for hits; . = inactive; / = no result given.

SMILES	Ecoli rRNA inh	PvdQ inh	F508del corr	ARNT-TACC3 inh	ERAP1 inh
C[C@@H]1CN([C@@H](C)CO)C(=O)c2cc(NS(=O)(=O)c3ccccc3)ccc2O[C@H]1CN(C)C(=O)Nc1ccc(F)cc1	.	/	.	.	.
O=C(N/N=C\c1c(O)ccc2ccccc12)c1cncc(Br)c1	.	.	35	.	.
CC(C)c1nnc(NC(=O)c2cnccn2)s1	/	.	/	49.6	/
CC(=O)NNC(=O)CCn1c2c(c3ccccc31)CCCC2	.	.	.	.	.
COc1ccc(C2SCC(=O)N2CC23CC4CC(CC(C4)C2)C3)cc1 (stereo not given)	-24.9	.	.	.	.
Cc1ccc(S(=O)(=O)Nc2cccc3c2O[C@@H](CN(C)C(=O)NC(C)C)[C@@H](C)CN([C@@H](C)CO)C3=O)cc1	.	/	.	.	.
CC(=O)Nc1ccc(/C=C/c2ccc3cccc([N+](=O)[O-])c3n2)cc1	-16	.	.	.	/
O=C1OC(NCc2cccnc2)(c2ccc(Cl)cc2)c2ccccc21 (stereo not given)	-35	.	.	.	.
Nc1ccc2c(O)cc(S(=O)(=O)O)cc2c1	.	.	.	.	.
CC1=NC(=O)C(N=Nc2cccc(C(=O)O)c2)N1c1ccccc1 (stereo not given)	-30.8	.	.	.	.
CCCOc1ccc(C(=O)NNC(=S)NC(=O)c2ccco2)cc1	-47.8	.	.	.	.
O=C(C[n+]1cc(-c2ccc(Cl)c(Cl)c2)n2c1CCC2)OCc1ccccc1	-13.9	.	/	.	.
COc1ccc(OC)c(NC(=O)C2C(C(=O)O)C3(Cl)C(Cl)=C(Cl)C2(Cl)C3(Cl)Cl)c1 (stereo not given)	-18.6	.	/	.	.
COc1cc(OC)c(OC)cc1/C=N/Nc1nc2ccccc2[nH]1	-39	.	.	.	.
CCN(CC)CCn1nc2c3c(cccc3c1=O)-c1ccccc1-2	.	.	17.7	.	.
C[C@H](CO)N1C[C@H](C)[C@@H](CN(C)C(=O)Nc2cccc3ccccc23)Oc2ccc(NC(=O)Nc3ccc(C(F)(F)F)cc3)cc2C1=O	.	/	.	.	/
Cc1ccc(-c2cn(C[C@H]3CC[C@@H]([C@@H]4CC[C@H](Cn5cc(-c6ccc(C)cc6)nn5)O4)O3)nn2)cc1	.	.	.	.	/
COC(=O)C[C@H]1CC[C@@H]2[C@H](COc3ccc(NS(C)(=O)=O)cc3C(=O)N2C)O1	.	/	.	.	/
C[C@H](O)C#Cc1cnc2c(c1)C(=O)N([C@@H](C)CO)C[C@H](C)[C@H](CN(C)Cc1ccc(-c3ccccc3)cc1)O2	.	/	.	.	.
O=C(Nc1ccc(Cl)cc1)N(Cc1cccs1)Cc1cccs1	/	.	/	.	/
CCCNC(=O)N1CC2(CN(S(=O)(=O)c3cccc(OC)c3)C2)c2c(n(C)c3cc(OC)ccc23)[C@H]1CO	.	/	8.6	/	/
Cc1ccccc1OCC(=O)OCC(=O)NCCc1ccccc1	.	.	15	.	.
CCOC(=O)c1oc2ccc(S(=O)(=O)n3nc(-c4ccccc4)cc3N)cc2c1C	.	.	8.2	.	.
CC(=O)OCC(=O)Nc1ccc([N+](=O)[O-])cc1Cl	.	.	.	.	.
CS(=O)(=O)N1CCCCN2[C@H](CO)[C@@H](c3ccc(-c4cccc(C#N)c4)cc3)[C@@H]2C1	.	/	.	.	.
COc1ccc(/C=N/NC(=O)C(=O)Nc2ccccn2)cc1OC	/	.	/	.	/
Cc1ccc(Nc2nc(N)nc(CN3CCN(C)CC3)n2)cc1	/	.	/	.	/
CCOC(=O)c1cc(C)n(-c2ccc(OC)c(OC)c2)c1C	/	.	/	/	/
C[C@@H]1CCCCO[C@H](CN(C)Cc2ccc(C(=O)O)cc2)[C@@H](C)CN([C@H](C)CO)C(=O)c2cc(NC(=O)Nc3ccc(F)cc3)ccc2O1	.	/	.	.	.
